Source: ChEMBL document CHEMBL1157539, “Thousands of chemical starting points for antimalarial lead identification” (Nature, 2010)

Assays:
Type in all cases: functional
[1] = system: Plasmodium falciparum; experiment: GSK_TCMDC: Inhibition of Plasmodium falciparum 3D7 in whole red blood cells, using parasite LDH activity as an index of growth. Test compounds present at 2uM
[2] = system: Plasmodium falciparum; experiment: GSK_TCMDC: Inhibition of Plasmodium falciparum Dd2 in whole red blood cells, using parasite LDH activity as an index of growth. Test compounds present at 2uM
[3] = system: HepG2; experiment: GSK_TCMDC: Percent inhibition of human HepG2 cell line. Test compounds present at 10uM.

CC(Nc1cc(-c2ccccn2)nc(-c2ccccn2)n1)c1ccccc1 (stereo not drawn)
Inhibition [1]: 85%
Inhibition [2]: 98%
Inhibition [3]: 61%

O=C(Nc1ccc(F)cc1)NC1CCN(c2ccnc3cc(Cl)ccc23)C1.O=C(O)C(F)(F)F (stereo not drawn)
Inhibition [1]: 100%
Inhibition [2]: 67%
Inhibition [3]: 17%

CCc1ccc(CN(CCCOc2cccc(CC(=O)NCc3c[nH]cn3)c2)Cc2ccc(-n3ccnc3)cc2)cc1
Inhibition [1]: 99%
Inhibition [2]: 28%
Inhibition [3]: 1%

CC(C)CCNC(=O)C1Cc2c([nH]c3ccc(Br)cc23)C2(CCN(Cc3ccccc3)CC2)N1 (stereo not drawn)
Inhibition [1]: 96%
Inhibition [2]: 68%
Inhibition [3]: 100%

Cn1cc(CN2CCCC(COC(c3ccccc3)c3ccccc3)C2)cn1 (stereo not drawn)
Inhibition [1]: 99%
Inhibition [2]: 99%
Inhibition [3]: 24%

Cn1c(=O)c(-c2c(Cl)cccc2Cl)cc2cnc(Nc3ccc(N4CCOCC4)cc3)nc21
Inhibition [1]: 98%
Inhibition [2]: 97%
Inhibition [3]: 64%

O=C(C=Cc1ccc(Cl)c(Cl)c1)NCCCCCN1CCC(CCNS(=O)(=O)c2ccc(Br)cc2)CC1
Inhibition [1]: 91%
Inhibition [2]: 0%
Inhibition [3]: 58%

Cl.N=C(Cc1ccc(Cl)cc1)NCCN1CCCCCC1
Inhibition [1]: 93%
Inhibition [2]: 94%
Inhibition [3]: 0%

COc1cccc(CNCC(C)(C)c2nc(-c3ccc(Cl)c(O)c3)c(-c3ccncc3)[nH]2)c1.Cl
Inhibition [1]: 100%
Inhibition [2]: 98%
Inhibition [3]: 74%

CCCN1CCC2(CC1)NC(C(=O)NCCC(C)C)Cc1c2[nH]c2cc(Cl)ccc12 (stereo not drawn)
Inhibition [1]: 86%
Inhibition [2]: 0%
Inhibition [3]: 13%

COc1ccc(CNC(=O)Nc2cc3cc(-c4ccc(CN(C)C)cc4)ccc3n3c(C)nnc23)cc1
Inhibition [1]: 93%
Inhibition [2]: 80%
Inhibition [3]: 99%
